Test results published in PubChem BioAssay (EPA / NIEHS).
The source holds several records for some structures; these can differ, active in one and inactive in another. The source made the active and inactive calls. Rule for the calls: active = hit-call score of the fitted dose curve at least 0.9, where 1 is the maximum; inactive = score below 0.9.

Experiment: ATG_ISRE_CIS: Attagene CIS-FACTORIAL HepG2 Assay for human Interferon Regulatory Factor 1 (IRF1) binding to an Interferon-Stimulated Response Element (ISRE) (AID 2282948)
Conditions: HepG2 ISRE cis-reporter (Attagene), mRNA transcription readout; actives raise or lower the signal
Method: ATG_CIS is a cell-based, multiplexed-readout assay that uses HepG2, a human liver cell line, with measurements taken at 24 hours after chemical dosing in a 24-well plate.ATG_ISRE_CIS is one of 52 assay component(s) measured or calculated from the ATG_CIS assay. It is designed to make measurements of mRNA induction, a form of inducible reporter, as detected with fluorescence intensity signals by Reverse transcription polymerase chain reaction (RT-PCR) and Capillary electrophoresis technology.Data from the assay component ATG_ISRE_CIS was analyzed into 1 assay endpoint. This assay endpoint, ATG_ISRE_CIS, was analyzed with bidirectional fitting relative to DMSO as the negative control and baseline of activity. Using a type of inducible reporter, measures of mRNA for gain or loss-of-signal activity can be used to understand the reporter gene at the transcription factor-level as they relate to the gene IRF1. Furthermore, this assay endpoint can be referred to as a primary readout, because this assay has produced multiple assay endpoints where this one serves a reporter gene function. To generalize the intended target to other relatable targets, this assay endpoint is annotated to the dna binding intended target family, where the subfamily is interferon regulatory factors.
Human liver HepG2 cells are transiently transfected with multiple reporter transcription units (MRTUs) in 6-well plates using FuGene 6 reagent (Roche; 3 ml FuGene/1 mg DNA). The MRTU constructs are regulated by a cis-regulating element (promoter). […] A major difference between the CIS and TRANS system is that in CIS activities of endogenous TFs are measured, whereas the TRANS assay evaluates changes in activities of exogenous, chimeric NR-Gal4 proteins. […] At the end of 24 hour incubation, total RNA was isolated using TriZol reagent (Invitrogen). The isolated RNA is then reverse-transcribed using oligo(dT) primer and Mo-MLV reverse transcriptase (Invitrogen) with DNAse I (Ambion) treatment for 30 min. The one-tenth of the produced cDNA was amplified by PCR using Taq DNA polymerase (Invitrogen) and two reporter sequence-specific primers. The PCR products were fluorescently labeled by primer extension with 6-arboxyfluorescein (6-FAM) 5'-labeled reporter sequence-specific primer (2 min at 95 C, 20 s at 68 C and 10 min at 72 C) and these products were digested with 5U of HpaI (New England Biolabs) for 2h at 37 C. The fragments were purified using Qiaquick PCR columns (Qiagen), analyzed on an ABI 3130xL genetic analyzer (Applied Biosystems) with peak positions identified by using a set of X-rhodamine (ROX)-labeled MapMarker1000 molecular weight standards (BioVentures). The raw capillary electrophoresis data was processed using Attagraph software (Attagene).

| SMILES | outcome | AC50 |
| --- | --- | --- |
| Cc1ccc2ccc3ccc(C)cc3c2c1 | inactive |  |
| CCCCCCOC(=O)c1ccc(O)cc1 | inactive |  |
| O=c1cc(-c2ccccc2)oc2ccc3ccccc3c12 | inactive |  |
| C=C(c1ccc(C(=O)O)cc1)c1cc2c(cc1C)C(C)(C)CCC2(C)C | inactive | 16.8 µM (active) |
| Cc1cncc(C)c1 | inactive |  |
| c1ccc2c(c1)CCC2 | inactive |  |
| O=S(=O)(O)c1ccccc1 | inactive |  |
| Cc1cc(=O)oc2cc(O)ccc12 | inactive |  |
| Cc1ccc(S(=O)(=O)O)cc1 | inactive |  |
| CC(C)c1c(C(=O)Nc2ccccc2)c(-c2ccccc2)c(-c2ccc(F)cc2)n1CC[C@@H](O)C[C@@H](O)CC(=O)O | inactive |  |
| CN(Cc1cnc2nc(N)nc(N)c2n1)c1ccc(C(=O)N[C@@H](CCC(=O)O)C(=O)O)cc1 | inactive |  |
| CC1CNCC(C)O1 (stereo not given) | inactive |  |
| O=C1Cc2ccccc2N1c1c(Cl)cccc1Cl | inactive |  |
| CC(O)COc1ccccc1 (stereo not given) | inactive |  |
| Cn1sccc1=O |  | 163 µM (active) |
| CCCCC(CC)C(=O)O (stereo not given) | inactive |  |
| CCCC=O | inactive |  |
| O=C(NO)c1ccccc1 |  | 44.4 µM (active) [middle of 4 runs] |
| FC(F)(F)C(F)(F)C(F)(F)C(F)(F)I | inactive |  |
| Cc1ccc(C)c(S(=O)(=O)O)c1 | inactive |  |

| SMILES | outcome | AC50 |
| --- | --- | --- |
| CCO[Si](CCC1CCC2OC2C1)(OCC)OCC (stereo not given) | inactive |  |
| Oc1c(Cl)ccc(Cl)c1Cl | inactive |  |
| CCCCCCCCCCCCCCCCCC[N+](C)(C)Cc1ccccc1 |  | 12.8 µM (active) |
| O=CC(F)(F)C(F)(F)C(F)(F)C(F)F | inactive |  |
| O=C1OC2(c3ccccc31)c1cc(I)c(O)c(I)c1Oc1c2cc(I)c(O)c1I | inactive |  |
| COc1ccccc1NC(=O)c1cc2ccccc2cc1O |  | 82.7 µM (active) |
| CCCCCCCC(OC)OC | inactive |  |
| CC=O | inactive |  |
| O=C(F)C(F)(F)C(F)(F)C(F)(F)C(F)F | inactive |  |
| COc1cc([N+](=O)[O-])ccc1N | inactive |  |
| O=S(=O)(O)c1ccc2cc(O)ccc2c1 | inactive |  |
| NS(=O)(=O)O | inactive |  |
| C=CC(=O)OCC(CO)(COCC(COC(=O)C=C)(COC(=O)C=C)COC(=O)C=C)COC(=O)C=C |  | 1.29 µM (active) |
| CCCCCCCCCCCCCC[n+]1ccccc1 | inactive |  |
| N=C(N)c1ccc(OCCCCCOc2ccc(C(=N)N)cc2)cc1 |  | 57.9 µM (active) |
| CCOC(=O)CN[C@@H](C(=O)N1CC[C@H]1C(=O)NCc1ccc(/C(N)=N/O)cc1)C1CCCCC1 | inactive |  |
| O=C1C=CC(=O)N1c1cccc(N2C(=O)C=CC2=O)c1 | inactive |  |
| CCCCCCCCCCCC | inactive |  |
| O=C(C=C(O)C(F)(F)F)C(F)(F)F | inactive |  |
